Assay results reported in ChEMBL document CHEMBL1157539, “Thousands of chemical starting points for antimalarial lead identification” (Nature, 2010).

test system: Plasmodium falciparum; assay: GSK_TCMDC: Inhibition of Plasmodium falciparum Dd2 in whole red blood cells, using parasite LDH activity as an index of growth. Test compounds present at 2uM; assay type: functional

SMILES | Inhibition [%]
CCN(c1ccc(F)cc1)S(=O)(=O)c1cc(Br)cc2c1N(C(=O)C1CC1)CC2 | 79
CCCCNc1nc(NCCCC)c2c(C)c(Cc3ccccc3)c(NCCCC)nc2n1.Cl | 84
Cc1c(NC(=O)COc2ccc(Cl)cc2C(=O)c2cc(F)cc(C(F)(F)F)c2)ccc2ncsc12 | 18
COc1ccc(C2=[N+]([O-])c3ccccc3C2=O)cc1 | 61

test system: HepG2; assay: GSK_TCMDC: Percent inhibition of human HepG2 cell line. Test compounds present at 10uM.; assay type: functional

SMILES | Inhibition [%]
COc1c(C2CCN(CCCCNC(=O)c3ccc(-c4ccc(C#N)cc4)cc3)CC2)cc(Cl)c2c1CCCC2 | 45
COc1cc2nccc(Nc3cccc(Oc4ccccc4)c3)c2cc1OC.Cl | 25
Cc1cc(=NN=Cc2cccc(Cl)c2)c2ccc(F)cc2[nH]1 | 0
c1ccc(-c2nc(NC3CCCCC3)cc(C3CC3)n2)nc1 | 35
Cc1cccc2nc(-c3cccc(-c4ccc(NC(=O)c5c[nH]cn5)cc4)c3)[nH]c12 | 8
CCOC(=O)c1c(C)n(-c2ccccc2)c2ccc(O)cc12 | 0
CC(C)c1sc(N2CCCCC2)nc1C(=O)Nc1ccc(F)cc1C(F)(F)F.O=C(O)C(F)(F)F | 0
CS(=O)(=O)N1CC2(CCN(CCC(NC(=S)Nc3ccccc3)c3ccc(Cl)c(Cl)c3)CC2)c2ccccc21 (centres undefined) | 24
Cl.O=C(N[C@@H](Cc1ccccc1)[C@H](O)CNC1CCc2ccccc2C1)c1cc(C2CCCC2)cc(N2CCCC2=O)c1 (some centres undefined) | 23
O=C(/C=C/c1ccc(Cl)c(Cl)c1)NCCCCCN1CC[C@H](NC(=O)c2ccc3c(c2)OCO3)C1 | 32
